Inconclusive results are not listed. Entries that show only a call come without a potency. Active and inactive are the calls of the source. Calls come from the whole dose curve; tested in HEK293 reporter line.
Potency is the fitted concentration of half-maximal effect.

The nature of the experiment: qHTS for Inhibitors of the Functional Ribonucleoprotein Complex (vRNP) of Lassa (LASV) Arenavirus: LASV Primary Screen - GLuc reporter signal (AID 1347082). Note: nearly all actives have a fitted effect of over 60% in size. The note with it: LASV minigenome vRNP, Gaussia luciferase reporter; series mostly up to 57.5 µM.
In the case of `COc1ccc(C[C@H]2c3cc(O)c(OC)cc3CC[N+]2(C)[O-])cc1O` (stereo partly specified), the Potency result is “inactive”.
Still for that read-out and setting: the entry for `[3H]C([3H])([3H])C(O)(CCC[C@@H](C)C1CC[C@H]2/C(=C/C=C3/C[C@@H](O)CCC3=C)CCC[C@]12C)C([3H])([3H])[3H]` (stereo partly specified) is “inactive”.
Still for that read-out and setting: the entry for `O=C(Nc1ncc(SCCN2CCCC2)s1)[C@]1(c2ccc(S(=O)(=O)C3CC3)cc2)C[C@@H]1C1CCCCC1` is “inactive”; for `CCCSSCCC` it is “inactive”; for `C=C(C)C(O)CC/C(C)=C/Cc1c(O)ccc(C(=O)/C=C/c2ccc(O)cc2)c1O` (stereo unspecified) it is “inactive”.
Take `C[C@@H]1CC[C@]2(C(=O)O[C@@H]3O[C@H](CO)[C@@H](O)[C@H](O)[C@H]3O)CC[C@]3(C)C(=CCC4[C@@]5(C)C[C@@H](O)[C@H](O)[C@@](C)(C(=O)O[C@@H]6[C@H](O)C[C@@]7(C)C(CC[C@]8(C)C7CC=C7[C@H]9[C@](C(=O)O[C@@H]%10O[C@H](CO)[C@@H](O)[C@H](O)[C@H]%10O)(CC[C@@H](C)[C@@]9(C)O)CC[C@]78C)[C@@]6(CO)C(=O)O)C5CC[C@]43C)[C@@H]2[C@]1(C)O` (stereo partly specified): the Potency entry is “inactive”.
`Cc1ccc2oc3ccccc3c(=O)c2c1`: the Potency entry was “inactive”.
Still for that read-out and setting: as for `Cc1c(O)c(C)c2c(c1O)C(=O)C[C@@H](c1ccccc1)O2`, the entry is “inactive”; as for `Cc1[nH]c(C=C2C(=O)Nc3ccc(S(=O)(=O)Cc4c(Cl)cccc4Cl)cc32)c(C)c1C(=O)N1CCC[C@H]1CN1CCCC1`, “inactive”; as for `COc1cc(-c2oc3cc(O)cc(O)c3c(=O)c2O[C@@H]2O[C@H](CO)[C@@H](O)[C@H](O)[C@H]2O)cc(OC)c1O`, “inactive”.
On to `CC(=O)NC(Cc1cnc[nH]1)C(=O)O` (stereo unspecified), for which the Potency result is “inactive”.
Still for that read-out and setting: the entry for `CC(=O)c1c(O)cccc1O` is “inactive”; for `OC[C@H]1O[C@@H](O[C@H]2[C@@H](O)[C@@](O)(CO)O[C@@H]2CO)[C@H](O)[C@@H](O)[C@@H]1O` it is “inactive”.
`CCCCC/C=C\C=C\C(=O)OCC`: the Potency result was “inactive”.
In the case of `CCCCC/C=C\C/C=C\C[C@H](O)/C=C/C=C\CCCC(=O)O`, the activity change, negative = inhibition is 6.73% [at 0.757 µM] (inactive).
For the compound `CN[C@H]1[C@@H](O)[C@@H]2O[C@@H]3O[C@H](C)CC(=O)[C@]3(O)O[C@@H]2[C@@H](NC)[C@H]1O`, the Potency is 5.44 µM (active).
For the compound `CC(=O)OCC(=O)[C@@]1(O)CC[C@H]2[C@@H]3CCC4=CC(=O)C=C[C@]4(C)[C@@H]3[C@@H](O)C[C@@]21C`, the Potency entry is “inactive”.
Take `C/C=C1/CN2C3CC1C(CO)(C(=O)OC)C2Cc1c3n(C)c2ccccc12` (stereo unspecified): the Potency result is “inactive”.
Same read-out and setting: as for `O=c1c2c(O)cc(O)cc2oc2c(O)ccc(O[C@H]3O[C@@H](CO)[C@H](O)[C@@H](O)[C@@H]3O)c12`, the entry is “inactive”; as for `CC(C)=CCc1c(O)cc(O)c2c1OC(c1ccc(O)cc1)CC2=O` (stereo unspecified), “inactive”.
As for `CCCCC/C=C\C[C@@H]1O[C@H]1/C=C/C(O)C/C=C\CCCC(=O)O` (stereo partly specified), the activity change, negative = inhibition was -3.16% [at 0.757 µM] (inactive).
Regarding `CC/C=C\CCOC(=O)C(C)C`, the Potency result was “inactive”.
`CCCCCCCCCCCCCCCCCC(=O)NCC(COP(=O)([O-])OCC[N+](C)(C)C)OCC` (stereo unspecified): the Potency result was “inactive”.
With `COC(=O)c1ccccc1OC`, the Potency result was “inactive”.
On the same count and under the same terms, the entry for `CC(C)C(=O)OCCc1ccccc1` is “inactive”.
For the compound `CC(=O)O[C@@]1(C)C[C@@H](O)[C@]2(O)C=CO[C@@H](O[C@@H]3O[C@H](CO)[C@@H](O)[C@H](O)[C@H]3O)[C@@H]21`, the Potency entry was “inactive”.

Values taken from PubChem BioAssay (NCATS).
